Measured values reported in PubChem BioAssay AID1159580 (chemical genetic matrix, 2015).
“And” between values parts separate entries of the source, which are not always exact repeats. Equal entries are not always repeated. Out of some 5,500 compounds screened, about 2,000 (36%) were called active. Inconclusive results (about 18%) are left out. Cut-off read from the data, not from the text of the source: active = normalized growth mostly below about 0.91 (no sharp cut-off); inconclusive = no clear call, values can overlap the other calls; inactive = mostly above about 0.92. The list shows a part of the results.

Assay: chemical genetic growth profiling, strain panel (AID 1159580);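 note: tested at 20 µM; growth read once vehicle control cultures reached saturation at 30 °C; 1 = growth at the plate median or of vehicle wells; lower values mean less growth of the strain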
Settings: S. cerevisiae deletion strains, growth OD

Measured: normalized growth

CC(C[N+](C)(C)C)OC(N)=O (centres undefined)
inactive: locus YAL013W, strain DEP1, hits give low values 0.991 | locus YAL021C, strain ccr4, hits give low values 1.05 | locus YAL026C, strain drs2, hits give low values 1.03 | locus YAL030W, strain snc1, hits give low values 1.02 | locus YAL040C, strain CLN3, hits give low values 1 | locus YBL061C, strain skt5, hits give low values 1.03 | locus YBR009C, strain hhf1, hits give low values 1.01 | locus YBR021W, strain FUR4, hits give low values 1.01 | locus YBR023C, strain chs3, hits give low values 1.03 | locus YBR171W, strain sec66, hits give low values 1.05 | locus YBR229C, strain ROT2, hits give low values 0.994 | locus YBR231C, strain swc5, hits give low values 1.01 | locus YBR279W, strain paf1, hits give low values 1.03 | locus YCL011C, strain gbp2, hits give low values 1.01 | locus YCL016C, strain dcc1, hits give low values 1.03 | locus YCL029C, strain bik1, hits give low values 0.988 | locus YCL061C, strain MRC1 (second series), hits give low values 1 | locus YCL061C, strain MRC1, hits give low values 1.01 | locus YCL069W, strain vba3, hits give low values 1.03 | locus YCR088W, strain abp1, hits give low values 1.03 | locus YDL005C, strain med2, hits give low values 1.01 | locus YDL035C, strain GPR1, hits give low values 1.04 | locus YDL040C, strain nat1, hits give low values 1.02 | locus YDL074C, strain BRE1, hits give low values 0.947 | locus YDL101C, strain DUN1, hits give low values 0.976 | locus YDL185W, strain tfp1, hits give low values 0.981 | locus YDL192W, strain arf1, hits give low values 0.983 | locus YDR001C, strain nth1, hits give low values 1.03 | locus YDR069C, strain doa4, hits give low values 1.01 | locus YDR101C, strain arx1, hits give low values 0.991 | locus YDR137W, strain rgp1, hits give low values 1.04 | locus YDR150W, strain NUM1, hits give low values 1.01 | locus YDR159W, strain sac3, hits give low values 0.982 | locus YDR162C, strain NBP2, hits give low values 1.02 | locus YDR195W, strain ref2 1 | locus YDR297W, strain sur2, hits give low values 1.02 | locus YDR318W, strain mcm21, hits give low values 0.985 | locus YDR334W, strain swr1, hits give low values 1.03 | locus YDR335W, strain msn5, hits give low values 1.03 | locus YDR363W, strain ESC2, hits give low values 0.974 | locus YDR388W, hits give low values 0.992 | locus YDR392W, strain spt3, hits give low values 0.962 | locus YDR502C, strain sam2, hits give low values 0.991 | locus YEL003W, strain gim4, hits give low values 1.01 | locus YEL037C, strain rad23, hits give low values 1.04 | locus YEL061C, strain CIN8 (second series), hits give low values 1.03 | locus YEL061C, strain CIN8, hits give low values 0.995 | locus YER002W, strain NOP16, hits give low values 1.02 | locus YER015W, strain faa2, hits give low values 1.02 | locus YER016W, strain bim1, hits give low values 1.02 | locus YER110C, hits give low values 0.972 | locus YER111C, strain swi4, hits give low values 1.04 | locus YER155C, strain BEM2 (second series), hits give low values 0.998 | locus YER155C, strain BEM2, hits give low values 0.986 | locus YER167W, strain BCK2, hits give low values 1.01 | locus YFR010W, strain ubp6, hits give low values 1.02 | locus YGL078C, strain dbp3, hits give low values 0.982 | locus YGL086W, strain mad1, hits give low values 0.984 | locus YGL167C, strain pmr1, hits give low values 1.04 | locus YGL173C, strain kem1, hits give low values 1.01 | locus YGL227W, strain vid30, hits give low values 1.02 | locus YGL240W, strain doc1, hits give low values 1.01 | locus YGL248W, strain PDE1, hits give low values 0.987 | locus YGL253W, strain hxk2, hits give low values 1.02 | locus YGR078C, strain PAC10, hits give low values 0.986 and 0.968 | locus YGR135W, strain pre9, hits give low values 0.987 | locus YGR229C, strain SMI1, hits give low values 1.03 | locus YGR252W, strain gcn5, hits give low values 1.04 | locus YHR013C, strain ard1, hits give low values 1.03 | locus YHR027C, strain rpn1, hits give low values 1.03 | locus YHR030C, strain SLT2, hits give low values 0.991 and 0.986 | locus YHR079C, strain IRE1 (second series), hits give low values 0.975 | locus YHR079C, strain IRE1, hits give low values 0.976 | locus YHR094C, strain hxt1, hits give low values 0.982 | locus YHR129C, strain ARP1, hits give low values 0.988 | locus YHR142W, strain chs7, hits give low values 1.04 | locus YHR200W, strain rpn10, hits give low values 0.987 | locus YIL066C, strain RNR3, hits give low values 1.01 | locus YIL073C, strain SPO22, hits give low values 1.04 | locus YIL125W, strain kgd1, hits give low values 0.979 | locus YIR030C, strain dcg1, hits give low values 0.976 | locus YJL092W, strain hpr5, hits give low values 1.02 | locus YJL095W, strain BCK1 (second series), hits give low values 1.05 | locus YJL095W, strain BCK1, hits give low values 0.985 and 0.982 | locus YJL115W, strain asf1, hits give low values 1.04 | locus YJL129C, strain trk1, hits give low values 1.04 | locus YJL134W, strain LCB3, hits give low values 0.989 | locus YJL154C, strain vps35, hits give low values 1.03 | locus YJL164C, strain tpk1, hits give low values 1.03 | locus YJL166W, strain qcr8, hits give low values 1.01 | locus YJL168C, strain set2, hits give low values 0.981 | locus YJL187C, strain SWE1 (second series), hits give low values 0.987 | locus YJL187C, strain SWE1, hits give low values 1.03 | locus YJR043C, strain POL32, hits give low values 1.05
